# In PubChem BioAssay (Tox21):
# Records with an inconclusive call do not appear. Unmarked numbers belong to inactive results. Active and inactive are the calls of the source. Calls come from the whole dose curve.
# Molecular target: Thyrotropin receptor (Homo sapiens) (UniProt P16473)
# Assay: qHTS assay to identify small molecule agonists of the thyroid stimulating hormone receptor (TSHR) signaling pathway (AID 1224843); note: nearly all actives have a fitted effect of over 45% in size
# Details: TSHR-HEK293 cells, cAMP HTRF, agonist mode, 30 min; series mostly up to 92.4 µM; activation: at the top concentration
# Excerpt: National Center for Advancing Translational Sciences [NCATS]
# NIH Chemical Genomics Center [NCGC]
# U.S. Environmental Protection Agency [EPA]
# National Institutes of Environmental Health Sciences [NIEHS]
# National Toxicology Program [NTP]
# U.S. Food and Drug Administration [FDA]
# TSHR is the receptor for thyrotropin (thyroid stimulating hormone or TSH), a member of the glycoprotein hormone family. TSH is released by the anterior pituitary gland and is the main regulator of thyroid gland growth and development. Upon binding circulating thyrotropin, a G-protein signal cascade activates adenylyl cyclase and […] cAMP concentration is increased. cAMP is a key second messenger involved extensively in cellular signal transduction pathways associated with the majority of G-protein coupled receptors (GPCRs). The activation of these GPCRs by neurotransmitters, lipids, nucleotides, peptides and hormones results in the activation or the inhibition of plasma membrane-bound adenylate cyclase through heterotrimeric G-proteins. A cell-based TSHR assay was used to screen the Tox21 10K library for compounds that can modulate TSHR in agonist mode.
# Tox21 Assay Protocol Summary:
# TSHR-Hek293 cells were dispensed at 800 cells/4uL/well in 1536-well white plates using a Multidrop dispenser. […] The plates were incubated at room temperature for 30 min. 2.5 ul/well of cAMP-d2 and 2.5ul/well of anti-cAMP-cryptate was added respectively into the assay plates using a Flying Reagent Dispenser. After 1 hr incubation at room temperature, the fluorescence intensity in the plates was measured using an Envision plate reader. Each test compound was measured at 15 concentrations and in triplicates.
# % is set by controls: 0 for no effect and ±100 for the full control effect; potency is the fitted concentration of half-maximal effect.
# Sequence of Thyrotropin receptor (Homo sapiens) (P16473 whole entry, looked up): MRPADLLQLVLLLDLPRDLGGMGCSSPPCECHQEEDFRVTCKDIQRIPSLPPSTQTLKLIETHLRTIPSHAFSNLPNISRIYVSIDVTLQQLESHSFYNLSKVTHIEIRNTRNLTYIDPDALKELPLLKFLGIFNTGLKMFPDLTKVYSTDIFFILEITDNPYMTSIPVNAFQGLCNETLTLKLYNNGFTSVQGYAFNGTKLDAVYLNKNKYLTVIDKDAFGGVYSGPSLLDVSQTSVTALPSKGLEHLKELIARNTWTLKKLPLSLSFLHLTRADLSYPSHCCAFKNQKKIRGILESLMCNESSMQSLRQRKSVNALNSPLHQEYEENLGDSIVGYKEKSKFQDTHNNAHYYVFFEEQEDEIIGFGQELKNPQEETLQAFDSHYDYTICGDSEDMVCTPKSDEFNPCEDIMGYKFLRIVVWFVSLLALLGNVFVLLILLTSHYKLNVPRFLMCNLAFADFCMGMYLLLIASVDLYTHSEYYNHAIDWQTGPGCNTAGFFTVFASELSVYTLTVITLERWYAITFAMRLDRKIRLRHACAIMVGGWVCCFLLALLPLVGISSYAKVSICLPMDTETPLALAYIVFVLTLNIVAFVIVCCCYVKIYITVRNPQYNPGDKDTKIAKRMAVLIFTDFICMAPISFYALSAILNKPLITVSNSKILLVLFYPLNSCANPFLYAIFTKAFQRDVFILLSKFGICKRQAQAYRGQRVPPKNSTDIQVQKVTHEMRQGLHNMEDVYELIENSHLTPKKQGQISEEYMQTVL
SMILES,activation,Potency
CCN(CC)CCc1nc(-c2ccccc2)no1,-3.23% [at 42.5 µM],
CC(=O)N(O)CCCCCNC(=O)CCC(=O)N(O)CCCCCNC(=O)CCC(=O)N(O)CCCCCN,1.22% [at 42.5 µM],
CCN(CCO)CCCC(C)Nc1ccnc2cc(Cl)ccc12 (stereo not given),-1.08% [at 8.39 µM],
CN(C)C/C=C(/c1ccc(Br)cc1)c1cccnc1,-2.44% [at 42.5 µM],
CN(C(=O)CCCOc1ccc2[nH]c(=O)ccc2c1)C1CCCCC1,,0.335 µM (active)
COc1ccc(OC)c(OC)c1,-6.05%,
Cn1c(NCCN(CCO)CCCc2ccc([N+](=O)[O-])cc2)cc(=O)n(C)c1=O,-0.878% [at 42.5 µM],
CCCCC(CC)COCCCN (stereo not given),-7.06%,
CC(C)(C)C(=O)OCOP(=O)(COCCn1cnc2c(N)ncnc21)OCOC(=O)C(C)(C)C,7.83% [at 42.5 µM],
CCOC(=O)C1=NN(c2ccccc2)C(=O)C1,0.285%,
CC(=O)N(CC(=O)N(C)C)c1ccccc1,0.907% [at 42.5 µM],
O=C1c2cccc(O)c2C(=O)c2c(O)cc(CO)cc21,17.7%,
CCCCCC(CO)CCC (stereo not given),-4.04%,
O=c1c2ccccc2nnn1CCl,3.07%,
OCC1CC2CC1C1CCC(CO)C21 (stereo not given),7.92%,
CCOC(=O)[C@H](CCc1ccccc1)N[C@H]1CCc2ccccc2N(CC(=O)O)C1=O,7.74% [at 42.5 µM],
CC(=O)SCc1ccco1,2.2%,
CCOC(=S)SSC(=S)OCC,11.5%,
CC(=O)/C(C)=C/C1C(C)=CCCC1(C)C (stereo not given),1.55%,
OCCC1CCCCN1 (stereo not given),0.922%,

SMILES,activation,Potency
O=C1Nc2cc(Cl)ccc2Oc2ccccc21,2.71% [at 42.5 µM],
CC1CCc2cc(F)cc3c(=O)c(C(=O)O)cn1c23 (stereo not given),-6.82% [at 42.5 µM],
CCCCCOC(=O)c1ccc(O)cc1,-1.98%,
CC(O)C1CCCCC1 (stereo not given),-5.69%,
Cc1ccc2c(ccc3ccccc32)c1,-23.1%,
C[C@@H](C1=C(CCN(C)C)Cc2ccccc21)c1ccccn1,-0.845% [at 42.5 µM],
CN(C)CC/C=C1\c2ccccc2COc2ccccc21,-13.3% [at 42.5 µM],
CCCCCCCCCCCCCCC1CO1 (stereo not given),-4.62%,
CCCCOC(=O)/C=C\C(=O)OCCCC,-8.45%,
Cn1sccc1=O,-2.41%,
CCCC[C@H]1CN(CC2CCOCC2)C(=O)OC12CCN(C1(C)CCN(C(=O)c3c(C)ncnc3C)CC1)CC2,-7.9%,
CCCCCCCCCO,4.97%,
Oc1ccc(C(O)CNCCCCCCNCC(O)c2ccc(O)c(O)c2)cc1O (stereo not given),,6.68 µM (active)
CC(C)CCCC(C)CCO (stereo not given),-1.2%,
CCCCOC(O)CC (stereo not given),0.487%,
CCCCCCc1ccc(N)cc1,-7.72%,
Cc1ccc(C(=O)C(C)CN2CCCCC2)cc1 (stereo not given),1.09% [at 42.5 µM],
CC[C@H](C)[C@H](N)C(=O)O,-6.67% [at 42.5 µM],
CN1CCC(=C2c3ccccc3CCc3sccc32)CC1,-5.3% [at 42.5 µM],
CCCCC(CC)(CO)CO,-0.719%,
